According to the supplement of paper PMC3334620:
Over roughly 33,000 sequences, “E-score (-0.5 to 0.5)” has its median near -0.035; the highest 2% begin near 0.35. This is one part of a sample in which the highest values are shown more often than they occur.

target: T1, Pdr3 (UniProt P33200); experiment: PBM E-score (8-mer binding enrichment) (E-score (-0.5 to 0.5)); higher = stronger / more preferred TF binding; details: protein concentration: 200 nM; construct: GST-full length
T1 sequence: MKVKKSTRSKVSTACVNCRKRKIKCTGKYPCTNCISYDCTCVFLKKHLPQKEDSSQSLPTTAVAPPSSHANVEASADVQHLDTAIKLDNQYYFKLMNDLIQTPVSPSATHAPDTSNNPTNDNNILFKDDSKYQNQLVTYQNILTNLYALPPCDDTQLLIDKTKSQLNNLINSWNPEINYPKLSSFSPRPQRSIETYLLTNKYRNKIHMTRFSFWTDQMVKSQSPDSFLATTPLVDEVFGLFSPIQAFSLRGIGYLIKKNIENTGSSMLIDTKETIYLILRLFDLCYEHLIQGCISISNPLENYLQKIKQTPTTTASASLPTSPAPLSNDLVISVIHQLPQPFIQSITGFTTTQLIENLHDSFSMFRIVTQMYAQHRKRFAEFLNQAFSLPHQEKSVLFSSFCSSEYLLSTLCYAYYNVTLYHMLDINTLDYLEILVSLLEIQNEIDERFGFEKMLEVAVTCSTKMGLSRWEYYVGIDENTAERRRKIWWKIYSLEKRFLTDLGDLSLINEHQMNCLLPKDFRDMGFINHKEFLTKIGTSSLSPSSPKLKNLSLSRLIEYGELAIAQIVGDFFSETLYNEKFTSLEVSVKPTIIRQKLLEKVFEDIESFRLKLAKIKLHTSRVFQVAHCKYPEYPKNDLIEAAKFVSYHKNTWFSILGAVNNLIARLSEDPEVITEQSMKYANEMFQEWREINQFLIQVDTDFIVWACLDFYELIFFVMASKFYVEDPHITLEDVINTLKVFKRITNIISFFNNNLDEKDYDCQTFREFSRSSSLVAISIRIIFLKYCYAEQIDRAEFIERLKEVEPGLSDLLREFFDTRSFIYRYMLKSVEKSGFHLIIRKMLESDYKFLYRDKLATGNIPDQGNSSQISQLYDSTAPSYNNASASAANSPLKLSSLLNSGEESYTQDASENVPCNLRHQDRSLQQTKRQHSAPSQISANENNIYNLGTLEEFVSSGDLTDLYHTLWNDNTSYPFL
Outline: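 Masliner-normalised scans of fluorescent anti-GST signal were the basis for scoring. That signal came from GST-tagged yeast transcription factors applied at about 100-200 nM to double-stranded universal all-10-mer Agilent arrays on fresh or once-stripped slides. Each ungapped eight-base word, pooled with its reverse complement, received an E-score from the Universal PBM Analysis Suite.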

Sequence | PBM E-score
GCCCCGGC | 0.163
GTTTCTCA | -0.134
CGCCCTCC | 0.0638
CCGGGATA | 0.388
ACCGGGTC | 0.184
CGCAGAAG | -0.09
CGAACCGA | 0.15
CCGTGGAG | 0.382
CCGGGGCG | 0.374
GGGAATTA | 0.118
CCGGGACA | 0.376
ACGGACCC | 0.344
ATCCGTGG | 0.428
CAATCCGG | 0.394
GTGGCGGA | 0.271
CCTCGGCG | 0.376
GGACGGCC | 0.188
ACGGACCA | 0.359
ATCCGAAC | 0.316
AAGTGGAA | -0.0995
CTACCGGC | -0.0343
CATCTCCG | 0.377
ATCCGGCA | 0.255
ACCTTCCC | 0.0674
GCAGCCAC | 0.0849
AGGAAATC | 0.0849

Sequence | PBM E-score
ACCGGATA | 0.151
ATCCGGGG | 0.389
CACCCGCC | 0.332
CGCGGTAA | 0.36
TGCCGAAA | 0.118
ACCCGCCG | 0.388
CGCTTCGC | -0.0359
GCCGGCAA | 0.37
AGGGCGGG | 0.25
ACGGAACG | 0.48
TATGGCGA | -0.0751
ATATCGAT | 0.104
ATTGTTCC | 0.378
AACGAGAA | -0.0948
TCGGAGAA | 0.225
GGGCGGAA | 0.414
CTACGGAC | 0.0596
CGGGAAAC | 0.309
CTTCAGGC | -0.224
CAACCGGG | 0.129
CATGTGCG | 0.0377
GAGGTGTA | -0.13
GGTTCCCA | -0.0344
GTCCGCAA | 0.259
CAGGGGGA | -0.286
ACTTCCCG | 0.291

Sequence | PBM E-score
CTCCGTTA | 0.216
AAGATTGG | 0.014
CCAGCAAC | -0.00856
CGTATAGA | -0.231
AACGGCTC | 0.0795
ATCCAAAA | -0.00928
CTTTCTGC | -0.0975
GGCGGAGA | 0.288
AAATAGGT | -0.15
CAGCACAC | -0.275
CCCAAACA | -0.0368
GCGCCGCA | 0.151
CGAGGTAA | 0.0804
ATTCCGAG | 0.449
CCACAGCG | -0.0122
AATGGTAG | -0.0896
AAACGGAT | 0.377
CGGAATAA | 0.422
TCTCGGCA | 0.217
ATTCGGTC | 0.0502
CGGGCGTA | 0.0837
CACCCGGC | 0.234
CGACGGAG | 0.331
AGCTAAAT | -0.165
CCCGAAAA | 0.191
AAACGGGA | 0.352

Sequence | PBM E-score
CAATCCCC | 0.0676
ATCCCAGG | 0.113
CGACCGGA | 0.358
CTTCAAAG | -0.275
CAGATAGC | -0.0206
GGGAATAA | 0.199
CCGATCCC | 0.175
CAACCGGA | 0.379
CCCGGGAA | 0.443
ACCGGAGT | 0.234
CCGCCCCG | 0.435
AGCACGAG | 0.0609
AGTTCTGG | -0.0246
ACGCCGCC | 0.0831
GCCACGTA | -0.208
ATAGACCC | 0.154
AGCGCGGG | 0.324
CCGCGGCG | 0.477
GAGGCGAA | 0.0545
TCCAAGGA | -0.00825
CCGCGGTA | 0.473
CGGCGAAG | 0.154
TACCCGAA | 0.198
ACGGATTA | 0.217
AAGTTCAG | -0.098
ATGTTATC | 0.0774

Sequence | PBM E-score
CTCTTCAG | -0.243
CCCGGAGG | 0.165
CAATTCCG | 0.435
TACCTAGA | -0.195
ACATGAGG | -0.0733
AAGGAATG | 0.126
CTCCGCGA | 0.258
AAGGGGAG | -0.118
ACCCGGCT | 0.24
GGGAAGGA | -0.00585
CCTCGGCC | 0.251
GAGCCGGA | 0.362
CCAGGAAA | -0.0248
CGGCCGGC | 0.371
AGGGAAAC | -0.104
ATGGAAAA | 0.0967
CGTGTTCA | -0.0434
CTCCGAAG | 0.311
ATTTCCTC | 0.154
GGCCTTCA | 0.0249
CGCGGTAG | 0.282
CGGGACCA | 0.264
AGGAATTC | -0.00951
CACCGCGA | 0.032
ATTCCAGA | 0.0594
ACGGAATC | 0.465

Sequence | PBM E-score
CCACCATA | 0.0173
CGGAGCAC | 0.297
ACGTTTTA | -0.16
ACGACACC | 0.0551
TCACGAAA | 0.0507
CTGGATCC | 0.285
CCGTAACA | -0.0633
CTCAAAAA | -0.0515
ACCTCGGG | 0.158
CCGGAGCG | 0.37
CATTCCAC | 0.0732
CGGAAGTA | 0.393
CCGGTCCA | 0.0798
CCGGCCTA | 0.184
CACCTGCA | -0.142
GCCACGGC | 0.0607
CCACGGGG | 0.335
CCTCCGCG | 0.445
ATTACGGA | 0.361
GCGTTCCC | 0.139
ATAGGAGA | -0.363
CGGATCAC | 0.391
CGGAATTA | 0.43
ACCCGGAC | 0.317
ACGTCAAG | -0.311
CGGTTGGC | 0.161

Sequence | PBM E-score
ATATCCGG | 0.384
GACAAACC | -0.0403
CCCGGCGC | 0.26
CCCGGCAA | 0.286
ACAGTATC | -0.21
CTGAAATC | 0.0707
AATCCCTG | -0.0189
TCGCGAAA | 0.131
GGGCATTA | -0.0343
GTGCCGTA | 0.0678
ATTCCTGG | 0.0168
GACGGATC | 0.313
GATCGCCC | 0.00089
TACGGCCA | -0.0624
ACACCTCT | -0.0108
ATCGGAGG | 0.0523
CACCCGTA | 0.151
AGCCGTTG | 0.00388
AACGCAAT | 0.115
CAACGGAC | 0.261
AATCCGAA | 0.0894
